# Measurements taken from PubChem BioAssay (NCI).
# Compounds without any hit were thinned out: in the full panel of roughly 79,000, 15% have a hit. Values without a mark were called inactive. Active and inactive are the calls of the source. Cut-off read from the data, not from the text of the source: active = growth inhibition above about 70%; inactive = the rest. Where a SMILES comes first, the peptide text is derived from it. The star is where a group is joined. Cbz = O=C(OCc1ccccc1)*
# Assay: NCI Yeast Anticancer Drug Screen. Data for the mec2-1 strain (AID 157)
# Conditions: S. cerevisiae mec2-1 strain, at 50.0 µM, stronger effect = higher value
# In short: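 Vehicle-treated cultures served as reference for growth inhibition of compound-exposed mec2-1 yeast.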
row,Compound,growth inhibition
1,O=C(CCCl)OC1CCCC1,-9.8%
2,NC(CS(=O)Cc1ccccc1)C(=O)O (stereo not given),-1.1%
3,CC(=O)OCCc1cccc(C)c1,-17.9%
4,CCc1nc(=S)c2cnn(-c3ccccc3)c2[nH]1,1.1%
5,CC(C)N(CCn1c2c3ccccc3ccc2c2oc(=O)c3ccccc3c21)C(C)C,-23.7%
6,COc1ccc(/C=C2\N=C(c3cccc(Cl)c3)OC2=O)cc1OC,4.25%
7,O=C1C(CO)=C[C@H](O)[C@H]2O[C@@H]12,0.3%
8,O=C(O)c1ccccc1SC(Sc1ccccc1C(=O)O)c1ccc2c(c1)OCO2,-11.9%
9,O=S(=O)([N-]c1nc2ccccc2nc1-[n+]1ccccc1)c1ccccc1,-0.2%
10,CCCCC(O)(CCCC)CC(C)C,19.5%
11,O=C1CCCC(CCc2ccccc2)O1 (stereo not given),-4.05%
12,O=C1c2ccccc2C(=O)N1CCc1ccccc1,7%
13,NCCC(=O)O,14.9%
14,Nc1cc(S(=O)(=O)O)nc(N)[n+]1[O-],-1.8%
15,CC(O)c1cccc(NC(=O)Nc2ccc(Cl)c(Cl)c2)c1 (stereo not given),83.4% (active)
16,CNC(=O)OCc1nc(N=[N+]=[N-])n(C)c1COC(=O)NC,-19.1%
17,Cc1ccc(C2(c3ccc(C)cc3)OCC(C)(CBr)CO2)cc1,-1.4%
18,C/C(=N\N=C(/C)c1ccc(N)cc1)c1ccc(N)cc1,5%
19,CCOC(C)C1C2CCCCC21 (stereo not given),0.75%
20,CCOC(=O)CCC(NC(=O)OCc1ccccc1)C(=O)NC(CCC(=O)OCC)C(=O)OCC (stereo not given) (Cbz-Glu(OEt)-Glu(OEt)-OEt; configuration not given here),3.15%

row,Compound,growth inhibition
1,CCCCCC(=O)Cc1cc(O)cc2c1C(=O)Oc1cc(O)c(C(=O)O)c(CCCCC)c1O2,7.45%
2,CC(C)C1=C(Cc2ccccc2)C(=O)O/C1=C\c1cc(Cl)c(O)c(Cl)c1,8%
3,CCCCCCCCCC(=O)N/N=C/c1cccnc1,87% (active)
4,COc1ccc(CCN2CN=C(Sc3ccc([N+](=O)[O-])cc3Cl)NC2)cc1OC,-11.2%
5,CCOC(=O)C(N=Nc1ccc(C)cc1Br)C(C)=O (stereo not given),13.9%
6,O=C1S/C(=C2\C(=O)N(CN3CCCCC3)c3ccc(Br)cc32)C(=O)N1CN1CCCCC1,-2.9%
7,ClCC1OC1CCl (stereo not given),3.05%
8,CC(=O)c1c(P(=O)(OC(C)C)OC(C)C)nn(-c2ccc([N+](=O)[O-])cc2)c1C,20.1%
9,O=C1CSC(/C(=C/c2ccccc2)c2nc3ccccc3[nH]2)=N1,-1.75%
10,Cc1ccc(S(=O)(=O)NC(=O)C2(Br)S(=O)(=O)OCCOS2(=O)=O)cc1,-28.4%
11,O=c1[nH]c(=O)c2nnoc2[nH]1,7.65%
12,CCC(=O)OC1CCC(OC(=O)CC)CC1 (stereo not given),9.8%
13,CC(C)(C)OC(=O)N1CCCC1C(=O)Oc1ccc([N+](=O)[O-])cc1 (stereo not given),19.4%
14,CCOC(=O)[C@H](C)OC(=O)[C@@](C)(NC(=O)c1ccccc1C(=O)OC)[C@@H]1NC=C(C(=O)OC)CS1,26.9%
15,COc1ccc(/C=N/Nc2ccc(S(=O)(=O)O)cc2)cc1,-12.6%
16,CCOC(=O)c1[nH]c(-c2ccc(OC)cc2)c(C(=O)OCC)c1-c1ccccc1,-4.7%
17,CC#CC(O)(C(=O)OCCCN(C)C)C1CCCCC1 (stereo not given),3.55%
18,O=C1CN(c2ccccc2)C(=O)CN1/N=C/c1ccc[nH]1,-7.55%
19,CCOC(=O)c1c(NNc2ccccc2)nc2ccccc2c1-c1ccccc1,-2.05%
20,COc1ccc(C(=O)c2ccccc2C)cc1OC,0.1%

# Assay: NCI Yeast Anticancer Drug Screen. Data for the sgs1 mgt1 strain (AID 161);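 note: 0% = growth of cultures given vehicle only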
# Conditions: S. cerevisiae sgs1 mgt1 strain, at 50.0 µM, stronger effect = higher value
# In short: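 Inhibition of yeast growth, normalised to vehicle-treated controls, is reported for a strain bearing genetic alterations in DNA damage repair.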
row,Compound,growth inhibition
1,O=C(CCCl)OC1CCCC1,-3.6%
2,NC(CS(=O)Cc1ccccc1)C(=O)O (stereo not given),-0.3%
3,CC(=O)OCCc1cccc(C)c1,-4.8%
4,CCc1nc(=S)c2cnn(-c3ccccc3)c2[nH]1,11.2%
5,CC(C)N(CCn1c2c3ccccc3ccc2c2oc(=O)c3ccccc3c21)C(C)C,-2.8%
6,COc1ccc(/C=C2\N=C(c3cccc(Cl)c3)OC2=O)cc1OC,18.2%
7,O=C1C(CO)=C[C@H](O)[C@H]2O[C@@H]12,-9.45%
8,O=C(O)c1ccccc1SC(Sc1ccccc1C(=O)O)c1ccc2c(c1)OCO2,2.85%
9,O=S(=O)([N-]c1nc2ccccc2nc1-[n+]1ccccc1)c1ccccc1,14.7%
10,CCCCC(O)(CCCC)CC(C)C,-2.4%
11,O=C1CCCC(CCc2ccccc2)O1 (stereo not given),1.3%
12,O=C1c2ccccc2C(=O)N1CCc1ccccc1,-6.9%
13,NCCC(=O)O,-8.25%
14,Nc1cc(S(=O)(=O)O)nc(N)[n+]1[O-],1.9%
15,CC(O)c1cccc(NC(=O)Nc2ccc(Cl)c(Cl)c2)c1 (stereo not given),70%
16,CNC(=O)OCc1nc(N=[N+]=[N-])n(C)c1COC(=O)NC,-3.65%
17,Cc1ccc(C2(c3ccc(C)cc3)OCC(C)(CBr)CO2)cc1,-20.4%
18,C/C(=N\N=C(/C)c1ccc(N)cc1)c1ccc(N)cc1,1.9%
19,CCOC(C)C1C2CCCCC21 (stereo not given),6.2%
20,CCOC(=O)CCC(NC(=O)OCc1ccccc1)C(=O)NC(CCC(=O)OCC)C(=O)OCC (stereo not given) (Cbz-Glu(OEt)-Glu(OEt)-OEt; configuration not given here),-11.4%

row,Compound,growth inhibition
1,CCCCCC(=O)Cc1cc(O)cc2c1C(=O)Oc1cc(O)c(C(=O)O)c(CCCCC)c1O2,32%
2,CC(C)C1=C(Cc2ccccc2)C(=O)O/C1=C\c1cc(Cl)c(O)c(Cl)c1,24.6%
3,CCCCCCCCCC(=O)N/N=C/c1cccnc1,95.9% (active)
4,COc1ccc(CCN2CN=C(Sc3ccc([N+](=O)[O-])cc3Cl)NC2)cc1OC,7.55%
5,CCOC(=O)C(N=Nc1ccc(C)cc1Br)C(C)=O (stereo not given),24.9%
6,O=C1S/C(=C2\C(=O)N(CN3CCCCC3)c3ccc(Br)cc32)C(=O)N1CN1CCCCC1,9.35%
7,ClCC1OC1CCl (stereo not given),1.1%
8,CC(=O)c1c(P(=O)(OC(C)C)OC(C)C)nn(-c2ccc([N+](=O)[O-])cc2)c1C,22.1%
9,O=C1CSC(/C(=C/c2ccccc2)c2nc3ccccc3[nH]2)=N1,0.15%
10,Cc1ccc(S(=O)(=O)NC(=O)C2(Br)S(=O)(=O)OCCOS2(=O)=O)cc1,6.1%
11,O=c1[nH]c(=O)c2nnoc2[nH]1,4.55%
12,CCC(=O)OC1CCC(OC(=O)CC)CC1 (stereo not given),2.45%
13,CC(C)(C)OC(=O)N1CCCC1C(=O)Oc1ccc([N+](=O)[O-])cc1 (stereo not given),11.4%
14,CCOC(=O)[C@H](C)OC(=O)[C@@](C)(NC(=O)c1ccccc1C(=O)OC)[C@@H]1NC=C(C(=O)OC)CS1,11.2%
15,COc1ccc(/C=N/Nc2ccc(S(=O)(=O)O)cc2)cc1,-18.7%
16,CCOC(=O)c1[nH]c(-c2ccc(OC)cc2)c(C(=O)OCC)c1-c1ccccc1,28.8%
17,CC#CC(O)(C(=O)OCCCN(C)C)C1CCCCC1 (stereo not given),3.85%
18,O=C1CN(c2ccccc2)C(=O)CN1/N=C/c1ccc[nH]1,-4.9%
19,CCOC(=O)c1c(NNc2ccccc2)nc2ccccc2c1-c1ccccc1,11.1%
20,COc1ccc(C(=O)c2ccccc2C)cc1OC,-1.15%
